Results on 40 sequences are retold here after the supplement of paper PMC6555819.

This experiment relates to VDR:RXRa (NR concentration 270 nM, RXRa partner concentration 90 nM). The experiment in a line: PBM binding z-score (relative to random genomic background probes); higher = stronger binding; sequences stand for … in GC…GCGATTGACAGCGTAGAATGAAGG
The procedure: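 Protein-binding microarray (Agilent 4x180K custom design, double-stranded 60-nt probes: 5' GC cap, 34-nt variable region, 24-nt constant primer region; full probe sequence given). Purified or IVT nuclear receptor:RXRα heterodimers (3:1 NR:RXRα, mostly 270:90 nM) or homodimers were incubated for 1 h in PBS with 2% milk and no ligand, then detected with Alexa488 antibodies. Fluorescence from o1-orientation probes (~5 replicates averaged) was converted to z-scores against 500 random hg19 background probes. Variable regions are seed direct-repeat (DR0–DR5) sites, all their single-nucleotide variants and half-site ablations.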
As to TCGAGTAGGTTACGTGGGCATTCAGGGATGAAGA, the PBM binding z-score was 0.00981.

With CCTGCTAGGTCAATGGTCAGCTAAAGCAGCTCGC, the PBM binding z-score was found to be 1.02. With CCGAGTAGGTTACGAGGGGGCAGTCAGTGCGAAT, the PBM binding z-score turned out to be 3.95.

The sequence CGTCAAAGTTCTAGGTAACGTAACAGAAAGCAGC returned a PBM binding z-score of 0.0814. Turning to CAAAGTAGGTCAAGGTCAAAGTCGGTTTGTGCCA, the PBM binding z-score came to 5.27.

For the sequence TAGCCTAGGTCATAGGCCAGTATACCACGCGAAC, the PBM binding z-score was determined as 1.74.

As to ACTTGGAGGACAAAGGTCAGAGCTACGCCAGTGA, the PBM binding z-score worked out at 3.58. On to CCTAGTTGGTCAAGCTCACACACGCTATAGGTAC, for which the PBM binding z-score was determined as 0.609. The sequence CCGAGTAGGTTACGAGGGGGCATTTAGTGCGAAT returned a PBM binding z-score of 4.94. In the case of AGAATGAGGTTACCAAAGATCAGTGAAACGCTTG it was 1.45; in that of TCTTGTAGATCAAAGGTCAAGAAAGCCGAAGCCT, 4.14. Under AACGAAAGGTCGACGAGGTGAGTATACACCGTTT stands 5.12; under CCTTACGGGTCACTCTAGGTTATAGCATCGGAGT, 3.67.

The sequence CCGAGTAGGTTACGAGGGGGCATTCGGTGCGAAT gave a PBM binding z-score of 5.48.

TCTAGCTGGTCAAAGGTCACACACTCGAAATGCG came in with a PBM binding z-score of 5.36. Take CCTTCTGGGCCATTCAGAGGTCATTGATCATATG: the PBM binding z-score was 4.01.

Consider AAATGTAGGTTAAGGGTCATTCAGGTTGGTTCGC, for which the PBM binding z-score came out at 5.82. In the case of CTATGTAGGCTAAGGGGGTCATTCAGTTTGAAAG it was 6.41. As for CGACCTAGGTCACCAGGACAGTGAAGAGGTTGGA, the PBM binding z-score was determined as 2.68. Under CAAACTAGGTCAAAGGTCAAGGTCGAGCCAACCA stands 6.86; under CCTACTGGGGCACGAAAGGTCATTGATTCAGTGA, 4.61.

CGAACTAGGTCAAATGACAGTGAAAGGCGACGTA had a PBM binding z-score of 1.63. In the case of ATATGAAGGTTATCGGGTCATTCAGTTTGCGCAT it was 5.41; in that of TATTGTAGATCAAAGGTTAAGAAAGCCGAAGCCT, 1.54; in that of CAAACTAGGTCACGAAAGGTCAAAGTGGAATGAC, 6.71. Under CTATGAAGGTTAAGGGGGTCATTCAGTTTGAAAG stands 7.95; under CCGAGTAGGTAACGAGGGGGCATTCAGTGCGAAT, 4.19.

In turn, CGTCCAAGGTCAATGCTAGGTCACTGAAAGCATT displayed a PBM binding z-score of 5.55. Under ATCGAAAGGTCGAAGGAGAGTATACCCACCCGAA stands 2.23; under AATACAGGGTCATTAGGCCAGAGTAGGTACGAAT, 4.61. In turn, CCGAGTAGGTTACGAGGGGGCATTCCGTGCGAAT yielded a PBM binding z-score of 4.84.

Take CCGAGTAAGTTACGAGGGGGCATTCAGTGCGAAT: the PBM binding z-score worked out at 3.83. The sequence CTCGAAAGGTCGTGCTCAGGTGAGTATGCCAAAC came in with a PBM binding z-score of 3.25. CCTTACGGGTCAAGGTAATAGCACGGGTGGTACG came in with a PBM binding z-score of 2.65. Take TCGAATAGGTTACGGGGGCATTCAGGGATGAAGA: the PBM binding z-score is 4.6. In the case of CAATCTAGGTCAAAGGTCAAAGTCGAGCCAACCA it was 6.74. In the case of CGAACTAGGTCAAAGGGCAGTGAAAGGCGACGTA, the PBM binding z-score was 2.63. Under ATATGTAGGTTAGGGTCATTCACAAAGTAGGGAA stands 4.61. Under CGAACTAGGTCAAAGGACAGTGAGAGGCGACGTA stands 1.19; under ACATGTAGGTTAGGGTCATTCAGAAAGTAGGGAA, 4.52.
